LANA DNA inh – KSHV C-LANA DNA binding inhibition | MBP-C-LANA/FAM-LBS DNA binding, fluorescence polarization | inhibition, % at 9 µM | 340,000 compounds, 0.078% hits;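 active = highest replicate inhibition at or above 60% at 9 µM, even if other replicates fall short; inactive = all replicates below 60% inhibition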;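 also: 0% = neutral control wells and 100% = 4 µM acridine orange control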
GLD-1 TGE inh – GLD-1-TGE RNA interaction inhibition (C. elegans); purified GLD-1 + fluorescein TGE RNA, fluorescence polarization; Q17339; 320,000 compounds, 0.44% hits; inhibition, % at 5.96 µM;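 active = percent inhibition above a per-plate cutoff, the plate mean of test compounds plus 3 SD, cut at about 30% in these data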;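 also: 0% = DMSO wells with GLD-1 and probe and 100% = wells lacking GLD-1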
eLon inh – inhibits E. coli Lon protease; P0A9M0; purified E. coli Lon protease, fluorescence polarization; inhibition, % at 7.94 µM; 360,000 compounds, 0.42% hits; AID 602123; in the data active = inhibition above about 13%, passing the limit was not always enough;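 also: 0% = enzyme with probe and DMSO and 100% = no enzyme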
MEX-5 binding – C. elegans MEX-5 TCR-2 RNA binding activity. Q9XUB2. MEX-5/FITC-TCR2 RNA binding, fluorescence polarization; active compounds read low. activity score (negative = inhibition of binding), % at 10 µM. 300,000 compounds, 0.38% hits. AID 1832;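 active = inhibition past about -25% in most replicates, and total fluorescence under double the plate's negative control median, limit read from the data; inconclusive = replicates evenly split on the limit, or fluorescence at least double controls; inactive = too little inhibition in most replicates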;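 also: 0% = DMSO and -100% = 5 µM competing unlabeled TCR2 RNA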
Keap1-Nrf2 PPI – disrupts human Keap1 binding to Nrf2 peptide; Keap1 Kelch-Nrf2 peptide fluorescence polarization, 1536-well; inhibition, % at 9.4 µM; 340,000 compounds, 0.15% hits; AID 504523; in the data active = inhibition above about 12%; inconclusive = no clear call, values can overlap the other calls; inactive = below about 7.3%;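 also: human Keap1 Kelch domain with fluorescein labeled Nrf2 9mer peptide probe; 0% = neutral control wells and 100% = peptide positive control; higher means more block of Keap1 binding to Nrf2 peptide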
Target sequence (Q14145 whole entry, looked up, the tested form may be a part): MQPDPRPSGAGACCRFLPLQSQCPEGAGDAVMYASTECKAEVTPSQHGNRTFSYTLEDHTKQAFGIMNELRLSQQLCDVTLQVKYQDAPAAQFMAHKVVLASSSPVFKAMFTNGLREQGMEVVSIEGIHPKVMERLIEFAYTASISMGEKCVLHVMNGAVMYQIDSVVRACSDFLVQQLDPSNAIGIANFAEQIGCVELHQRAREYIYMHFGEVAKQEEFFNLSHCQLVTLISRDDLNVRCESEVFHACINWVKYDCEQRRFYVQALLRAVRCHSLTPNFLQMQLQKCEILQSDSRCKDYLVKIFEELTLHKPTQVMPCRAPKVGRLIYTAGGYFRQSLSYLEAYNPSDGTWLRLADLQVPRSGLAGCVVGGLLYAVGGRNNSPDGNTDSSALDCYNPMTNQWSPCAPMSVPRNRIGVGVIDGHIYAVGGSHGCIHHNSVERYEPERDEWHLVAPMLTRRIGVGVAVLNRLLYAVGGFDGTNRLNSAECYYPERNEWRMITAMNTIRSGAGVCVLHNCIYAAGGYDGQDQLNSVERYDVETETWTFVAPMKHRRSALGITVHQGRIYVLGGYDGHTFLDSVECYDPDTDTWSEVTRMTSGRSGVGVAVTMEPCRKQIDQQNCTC
BCLXL inh – blocks human Bcl-xL binding to Bim BH3 peptide. inhibition, % at 10.9 µM. GST-Bcl-xL / FITC-Bim BH3 peptide fluorescence polarization. 320,000 compounds, 0.7% hits. Q07817;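 active = inhibition above the mean of all tested compounds plus 3 SD, cutoff set per campaign, cut at about 30% in these data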;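 also: 0% = DMSO wells and 100% = unlabeled Bim-BH3 peptide competitor; inhibitors lower millipolarization by displacing the labeled peptide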
eLon confirm – E. coli Lon inhibition confirmation. shares compounds with eLon inh. purified E. coli Lon, fluorescence polarization. inhibition, % at 7.94 µM. 1,400 compounds, 31% hits. AID 602230; in the data active = inhibition above about 16%;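 also: 0% = enzyme with probe and DMSO and 100% = no enzyme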
* hit, by the source's call; ? = inconclusive; / = not tested or not shown; + = active, no number. Compounds with a hit are over-represented: about 1.2% of the library has one in this group of screens.

SMILES | LANA DNA inh | GLD-1 TGE inh | eLon inh | MEX-5 binding | Keap1-Nrf2 PPI | BCLXL inh | eLon confirm
COc1ccccc1OCC(=O)N1CCN(S(=O)(=O)c2ccc(Cl)cc2)CC1 | 0 | / | 2 | / | 1 | / | /
O=c1oc2ccccc2cc1-c1nc(-c2cccs2)cs1 | 13 | 139* | 39* | ? | 4 | -4 | 45*
Nc1c(C(=O)OCC(=O)NCc2ccccc2)[nH]c(=O)[nH]c1=O | -1 | 2 | 4 | -1 | -1 | 1 | /
CSCCC(NC(=O)c1ccco1)C(=O)NCC(C)(C)N1CCOCC1 (stereo not given) | -1 | -3 | -9 | / | -6 | 4 | /
Cc1cc(Cl)ccc1OC(C)C(=O)NNC(=O)C1CCCCC1C(=O)O (stereo not given) | 0 | / | -9 | 2 | -2 | / | /
C=CCOc1cccc(C2C(C(=O)c3ccc(C)o3)=C(O)C(=O)N2c2nccs2)c1 (stereo not given) | 32 | 130* | 55* | -49* | ? | 144* | 126*
COc1ccc(N=NC2=C(O)CC(C)(C)CC2=O)c(OC)c1 | -3 | -42 | 22* | 14 | -10 | -21 | -90
CC1=C(C(=O)N2CCCCCC2)CC(CC(=O)NCCCCc2ccccc2)C(=O)N1Cc1ccccc1 (stereo not given) | / | / | -2 | / | / | / | /
CC(=O)NC(c1ccccc1)c1nc(-c2ccc(F)c(Cl)c2)cs1 (stereo not given) | / | / | -4 | / | / | / | /
COc1ccc(N2CCN(CC(=O)N3c4ccccc4CC3C)CC2)cc1 (stereo not given) | -1 | 3 | 18* | -2 | -3 | 3 | -4
CC(=O)OCCn1c2nc(=O)[nH]c(=O)c-2nc2cc(C)c(C)cc21 | 163* | / | + | ? | 156* | / | +
COC(=O)c1ccsc1NC(=O)CSc1nnnn1-c1ccccc1SC | 0 | 4 | 20* | 1 | -5 | 2 | 1
Cc1ccccc1Nc1nc(N)[nH]c(=O)c1N=O | / | / | 26* | / | / | / | -6
O=C1NC2c3c(I)sc(I)c3C(=O)C2O1 (stereo not given) | 12 | / | 105* | / | -2 | / | 17*
CCCCCCc1cc2cc(S(=O)(=O)c3ccc(Cl)cc3)c(=O)oc2cc1O | 0 | 30 | -7 | -1 | -7 | 1 | /
CCn1c(CSc2nc3ccccc3[nH]2)nc2cc(C(=O)O)ccc21 | 5 | 14 | 6 | / | 3 | 27 | /
CCOC(=O)CCN(C(=O)Nc1ccccc1)C1CCCCC1 | -1 | / | 7 | / | -4 | / | /
Cc1ccccc1OCC(=O)N/N=C1\CC(=O)CC(C)(C)C1 | -1 | 27 | 3 | -2 | 5 | 4 | /
O=C(CSCc1nc2c(nnn2Cc2ccc(F)cc2)c(=O)[nH]1)Nc1cccc(C(F)(F)F)c1 | 0 | 10 | 16* | / | -6 | 16 | -7
CC1(C)CC(=O)C2=C(C1)Nc1ccccc1NC2c1ccc2c(c1)OCO2 (stereo not given) | 1 | 10 | 36* | 0 | 0 | 5 | 16*
Cc1cccc(-n2c3nc(=O)[nH]c(=O)c-3cc3cc([N+](=O)[O-])ccc32)c1 | 0 | 3 | 3 | 1 | 3 | 8 | /
C=CCn1c(=NC(=O)C2COc3ccccc3O2)sc2cc(S(N)(=O)=O)ccc21 (stereo not given) | 2 | 5 | 23* | -2 | -2 | 4 | -9
O=C(COC(=O)C1CC(O)CN1S(=O)(=O)c1ccc(Cl)cc1)c1cccc(Cl)c1 (stereo not given) | 0 | 2 | 72* | -7 | 1 | 6 | -19
Nc1nc(NCCO)nc(NC2CCCCC2)c1[N+](=O)[O-] | 0 | -1 | 43* | 3 | 4 | 0 | -6
COc1ccc(C2Nc3ccccc3NC3=C2C(=O)CC(C)(C)C3)cc1 (stereo not given) | 18 | 7 | 64* | -2 | 4 | 5 | 10
SMILES | LANA DNA inh | GLD-1 TGE inh | eLon inh | MEX-5 binding | Keap1-Nrf2 PPI | BCLXL inh | eLon confirm
OCc1ccccc1CNCc1ccccc1 | 0 | 4 | 2 | 0 | -2 | 2 | /
COc1ccc2c(O)c(-c3c(C)cc(C)cc3C)c(=O)[nH]c2c1 | 0 | 2 | 0 | 4 | -6 | 1 | /
CCOC(=O)N1CCN(CC(=O)c2ccc(O)cc2O)CC1 | 5 | 41* | 25* | ? | 3 | 6 | 29*
Cc1cc(=O)oc2cc(OCC(=O)NC3(C#N)CCCCC3)c(Cl)cc12 | 0 | / | -1 | / | -2 | / | /
NS(=O)(=O)c1ccc(CNS(=O)(=O)c2cccc3nonc23)cc1 | / | -3 | 2 | -1 | / | 1 | /
Oc1ccc(Nc2nc(-c3ccccc3F)nc3ccccc23)cc1 | -2 | 4 | 17* | 0 | -4 | 2 | 8
CC1CCN(S(=O)(=O)N2CCC(C(=O)NC(C)c3ccccc3)CC2)CC1 (stereo not given) | / | / | -3 | / | / | / | /
CCOC(=O)CSc1nc2cc(C)ccc2cc1C#N | 1 | 3 | 27* | 2 | 0 | 14 | 9
C=CCOc1ccc(CNc2nn[nH]n2)cc1OC | -1 | 1 | -5 | -4 | 0 | 1 | /
COC(=O)Cn1c(O)c(N=NC(=O)CNC(=O)c2ccc3c(c2)OCCO3)c2ccccc21 | -1 | 6 | 21* | -2 | -1 | 5 | -5
C[C@H]1c2cccc(O)c2C(O)=C2C(=O)[C@]3(O)C(O)=C(C(N)=O)C(=O)[C@@H](N(C)C)C3[C@@H](O)C21 (stereo not given in full) | -1 | 3 | -1 | -8 | 3 | -2 | /
CN1/C(=C\C=N\NC(=O)c2cccnc2)C(C)(C)c2ccccc21 | -2 | 7 | 0 | -2 | 0 | 6 | /
Cc1ccc(S(=O)(=O)N2CCCN(C(C)c3nc4ccccc4c(=O)[nH]3)CC2)cc1 (stereo not given) | 0 | -8 | -7 | / | -3 | 13 | /
O=C(COc1ccccc1)NCC(=O)N1CCCC(C(F)(F)F)C1 (stereo not given) | -1 | / | 6 | / | -5 | / | /
CCN(CC)S(=O)(=O)c1cccc(C(=O)N/N=C2\CCCC(=O)C2)c1 | 11 | 114* | 87* | -3 | 1 | 41* | -27
Cc1ccc(OCC(=O)N/N=C2\CC(=O)CC(C)(C)C2)c(Br)c1 | 0 | / | 15* | 3 | -3 | / | -7
Cc1nn(CC(=O)NC2(C#N)CCCCC2)c(C)c1[N+](=O)[O-] | 1 | 1 | -4 | / | -2 | -3 | /
COc1ccc(N)cc1-n1c(C)ccc1C | 2 | 11 | 52* | -1 | -1 | 38* | 18*
O=C1NN(CCO)C(=S)Nc2ccccc21 | / | / | -4 | / | / | / | /
Cc1ccc(NC(=O)CSC(C)C(=O)OCc2cc(=O)oc3cc(O)ccc23)cc1 (stereo not given) | / | / | -2 | / | / | / | /
CCCCNc1nc2ccccc2n1CC(=O)Nc1c(C)cccc1CC | 0 | 5 | 25* | -1 | -5 | -3 | -9

Bioassay records as filed in PubChem BioAssay.
